High-throughput results from PubChem.
ugtP null kill: growth inhibition of S. aureus ugtP deletion strain | 330,000 compounds, 0.54% hits | AID 1259309 | growth inhibition, % (no concentration beside the values) | S. aureus RN4220 ugtP deletion, OD600 growth, 16 h; in the data active = growth inhibition above about 68%;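 note: plate controls were untreated wells for no effect and antibiotic for full effect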
Mtb hypoxia rep: inhibitors of hypoxia-regulated fluorescent reporter in Mycobacterium tuberculosis; M. tuberculosis hypoxia-regulated fluorescent reporter, fluorescence; fluorescence inhibition, % (concentration not given with the values); 300,000 compounds, 0.1% hits; AID 1159583; in the data active = fluorescence inhibition mostly above about 23%, no sharp cut-off; inactive = mostly below about 17%
Sa RN4220 lethal: S. aureus RN4220 growth inhibition. 330,000 compounds, 0.33% hits. inhibition, % (no concentration beside the values). OD600, 16 h; in the data active = inhibition above about 85%;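 note: plate controls were untreated cells for no effect and reference antibiotic for full effect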
SSB-PriA inh: inhibitors of Klebsiella pneumoniae PriA binding to SSB C-terminal tail; inhibition, % at 33 µM; 430,000 compounds, 0.6% hits; AID 1272365; AlphaScreen SSBct-PriA binding, biotinylated peptide; in the data active = inhibition mostly above about 37%, no sharp cut-off; inactive = mostly below about 20%;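 note: plate controls were negative control peptide for no effect and reference peptide for full effect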
The depositor's hits bear a star; i = inactive; / = no result given; + = active, no number. Shown are actives, neighbours in structure and some others; about 1.1% of the full set was active somewhere.

SMILES	ugtP null kill	Mtb hypoxia rep	Sa RN4220 lethal	SSB-PriA inh
CC1=C(C(=O)O)N2C(=O)C(NC(=O)CCCC(=O)O)C2SC1 (configuration not stated)	10	-12	4	-17
CN(C)CCCn1cnc2c(c1=N)C(c1ccccc1)c1ccc3ccccc3c1O2 (configuration not stated)	-13	/	-2	51*
Cc1nc(-n2cccc2)sc1C(=O)Nc1nc2c(s1)C(=O)NCCC2	/	/	/	+
COc1cccc2[nH]c(C(=O)NCCCN3CCCC3=O)cc12	10	5	5	-5
Cc1cc(N2CCCCC2)nc(N2CCN(C(=O)c3ccc(C(C)(C)C)cc3)CC2)n1	/	/	/	-18
Cc1cc2ncn(N=Cc3ccc([N+](=O)[O-])o3)c2cc1C	101*	9	100*	-2
O=C(CSc1nnc(-c2ccc(F)cc2)o1)N1CCCCC1	-6	46*	2	-12
CC(C)=CCCC1(C)C=Cc2c(c(C)cc3c2[nH]c2cc(O)ccc23)O1 (configuration not stated)	101*	/	90	20
O=C(c1cc2nc(-c3ccc(F)cc3)cc(C(F)(F)F)n2n1)N1CCCCC1c1cccnc1 (configuration not stated)	+	-8	86	-2
O=C(NN=Cc1cc(Cl)ccc1O)c1ccc(Br)cc1	90*	13	74	-12
COc1ccccc1-c1nc(S(=O)(=O)c2ccccc2)c(N2CCCCC2)o1	8	-1	1	2
O=C(Nc1ccc(Cl)cc1F)c1cc(S(=O)(=O)NCCc2ccccc2)ccc1F	/	/	/	-16
CN1CCc2c(sc3c2C(=O)NC(c2ccccn2)N3)C1 (configuration not stated)	1	4	2	85*
CCc1cccc2c(C(=O)COC(=O)c3ccc([N+](=O)[O-])s3)c[nH]c12	101*	8	100*	26
CCOc1ccc(OCC(=O)N2CCN(c3nccn3-c3ccc(C)cc3)CC2)cc1	/	/	/	60*
CCCCCCCCCCCCCCCCCC(=O)N/N=C/c1ccc(Sc2cccc3cccnc23)o1	/	/	/	+
CCCCCCCCCCS(=O)(=O)NN=Cc1ccccc1OC	97*	7	4	3
CC1(C)C(=S)N(Cc2ccccc2)c2ccccc21	86*	15	-4	-36
ON=CC1=C(Cl)c2ccccc2CC1	4	7	16	-5
Cc1ccc(OCCCC(=O)Nc2ccc(S(=O)(=O)N3CCOCC3)cc2)cc1	5	30*	2	-12
O=C(NC(=S)Nc1ccc(Br)c(Cl)c1)C1CC1	49	13	-11	-16
COC(C)(C)C(O)COc1c2ccoc2cc2oc(=O)ccc12 (configuration not stated)	2	-1	6	/
CCCN1CCCc2cc(CCNS(=O)(=O)c3cccc(Cl)c3)ccc21	/	/	/	64*
Cc1cc([N+](=O)[O-])c(NCCN)c([N+](=O)[O-])c1	/	/	/	2
C=CCN1C(=O)C(C)(C)COc2cc(NS(C)(=O)=O)ccc21	/	/	/	-3
SMILES	ugtP null kill	Mtb hypoxia rep	Sa RN4220 lethal	SSB-PriA inh
O=C1c2cccc3cccc(c23)C(=O)N1Cc1nnc(Nc2ccccc2)s1	/	/	/	-22
Cc1ccc(S(=O)(=O)N2CCOCC2)cc1NC(=O)CSc1nc2ccccc2c(=O)n1Cc1ccccc1	4	-7	2	1
CCOC(=O)c1[nH]c2ccccc2c1NC(=O)CC(C)C	-11	4	2	i
Cc1ccc(NC(=O)c2ccccc2NC(=O)c2cc3cc([N+](=O)[O-])ccc3s2)c(C(=O)c2ccccc2)c1	/	/	/	-9
Cc1ccc(NC(=O)c2ccccc2NS(=O)(=O)c2ccc(Cl)s2)cc1	90*	3	81	-7
Cc1oc(-c2ccccc2)nc1CSc1nc2c(c(=O)[nH]1)CCC2	0	0	7	-1
CCOC(=O)c1c(-c2ccccc2)oc2ccc(OCC)cc12	79	4	-5	-18
O=C(CCc1ccccc1)Nc1ccccc1[N+](=O)[O-]	7	-1	9	15
O=C(NC[C@@H](c1cccc2ccccc12)N1CCCC1)Nc1ccccc1	/	/	/	8
C=CC1=C(C(=O)O)N2C(=O)C(NC(=O)Cc3ccccc3)C2SC1 (configuration not stated)	101*	/	101*	-8
O=[N+]([O-])c1c(C(Cl)Cl)nn(-c2ccccc2)c1N1CCCC1	31	20	7	50*
O=C1CCn2c1c(O)c1ccccc1c2=O	/	/	/	9
COc1ccc(CNC(=O)NCCC(O)c2ccsc2)cc1OC (configuration not stated)	/	/	/	5
COc1cccc(C(=O)NC(=S)Nc2ccccc2N2CCCCC2)c1	89*	-4	-7	4
Cc1cc(NC(=O)c2ccc(F)c(F)c2)n(-c2nc(-c3cccs3)cs2)n1	/	/	/	4
Cc1ccccc1NS(=O)(=O)c1ccc2c(c1)NC(=O)CCS2	77	20	89*	1
Cc1ccc(-n2nnnc2SC(C(=O)c2c[nH]c3ccccc23)c2ccccc2)cc1 (configuration not stated)	90*	2	65	-11
Cc1ccnc(Nc2ccc(NCCNC(=O)c3c(F)cccc3Cl)nn2)c1	/	/	/	6
CCOC(=O)c1c(-c2ccccc2)oc2ccc(OC)cc12	90*	/	-3	-100
Cc1ccc2ccc3cccc4ccc1c2c34	100*	16	-8	-10
O=[N+]([O-])c1ccccc1NN=C1CC2CC=CC12 (configuration not stated)	6	11	7	71*
CCOC(=O)C1CCN(c2c(C(=O)c3ccccc3)cnc3ccc(CC)cc23)CC1	94*	1	39	2
Cc1cc(N2C(=O)C(O)=C(C(=O)c3ccco3)C2c2cccc(Cl)c2)no1 (configuration not stated)	92*	-8	96*	-10
O=C1C(=O)N(CCCn2ccnc2)C(c2ccc([N+](=O)[O-])cc2)C1=C(O)c1ccc2c(c1)OCCO2 (configuration not stated)	/	/	/	-18
CSc1cccc(NC(=O)c2cn[nH]n2)c1	/	/	/	-6
SMILES	ugtP null kill	Mtb hypoxia rep	Sa RN4220 lethal	SSB-PriA inh
COc1cccc2sc(Nc3nc(-c4ccccn4)cs3)nc12	99*	-69	99*	/
CCOC(=O)CC(=O)CSC1=C(C#N)C(c2ccc(OCC)cc2)C(C(=O)OC)C(=O)N1 (configuration not stated)	/	/	/	9
Cc1nnc(SCC(=O)NNC(=O)COc2ccc(Br)cc2)n1C	1	32*	3	8
COc1cc(Cl)c(C)cc1NC(=O)CSc1nc2cc(-c3ccccc3)sc2c(=O)n1C	/	/	/	-4
Cc1ccc(C)c(S(=O)(=O)N2CCN(Cc3cc4c(cc3O)OCO4)CC2)c1	1	4	9	41*
CCOC(=O)/C(C#N)=C/C=C1\C=Cc2ccccc2N1CC	2	43*	10	18
O=[N+]([O-])c1cccc(CNc2ccc3c(c2)CCC3)c1	-4	11	2	69*
c1ccc2c(c1)cc1ccc3cccc4ccc2c1c34	44	11	-8	-8
CC(C)CC(=O)NC(=S)Nc1ccccc1C(F)(F)F	71	3	1	-13
Cc1ccc(-c2cc3ccccc3nc2N2CCOCC2)cc1	91*	-2	-3	-15
O=C(NCCc1ccccc1)c1ccc(CS(=O)Cc2cccc(Cl)c2)o1 (configuration not stated)	87*	4	-6	-4
O=[N+]([O-])c1ccc(O)c(C=NNC2=NS(=O)(=O)c3ccccc32)c1	/	/	/	51*
O=C(NN1CCOCC1)C1CCCN(c2ccc(-n3cncn3)nn2)C1 (configuration not stated)	/	/	/	-18
COc1ccccc1[C@H](CNC(=O)C1CC1)OC	/	/	/	-15
O=[N+]([O-])c1cccnc1S(=O)(=O)c1ccccc1	/	/	/	-13
